Sampled rows, rich in hits. Any-hit rate of the full collection: about 5.4%.
NR0B1 inh: DAX1 (NR0B1) inhibitors, primary screen, cell-based, HEK293, Gal4-DAX1, luciferase luminescence. Nuclear receptor subfamily 0 group B member 1 (Homo sapiens), P51843. HEK293 Gal4-DAX1 luciferase reporter. inhibition, % at 6.75 µM. 340,000 compounds, 0.99% hits. AID 504766, 2011;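 active = inhibition above the mean over all tested compounds plus 3 SD, cut at about 4.2% in these data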;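 note: inhibition shows as a rise in luminescence from relieved DAX1 repression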
AHR activator: AHR activators, primary screen, cell-based, luminescence, luciferase reporter, human; activation, % at 5 µM; AHR-responsive luciferase reporter cells; 320,000 compounds, 2.5% hits; AID 2796, 2010; in the data active = activation above about 47%
Target sequence (P35869 whole entry, looked up): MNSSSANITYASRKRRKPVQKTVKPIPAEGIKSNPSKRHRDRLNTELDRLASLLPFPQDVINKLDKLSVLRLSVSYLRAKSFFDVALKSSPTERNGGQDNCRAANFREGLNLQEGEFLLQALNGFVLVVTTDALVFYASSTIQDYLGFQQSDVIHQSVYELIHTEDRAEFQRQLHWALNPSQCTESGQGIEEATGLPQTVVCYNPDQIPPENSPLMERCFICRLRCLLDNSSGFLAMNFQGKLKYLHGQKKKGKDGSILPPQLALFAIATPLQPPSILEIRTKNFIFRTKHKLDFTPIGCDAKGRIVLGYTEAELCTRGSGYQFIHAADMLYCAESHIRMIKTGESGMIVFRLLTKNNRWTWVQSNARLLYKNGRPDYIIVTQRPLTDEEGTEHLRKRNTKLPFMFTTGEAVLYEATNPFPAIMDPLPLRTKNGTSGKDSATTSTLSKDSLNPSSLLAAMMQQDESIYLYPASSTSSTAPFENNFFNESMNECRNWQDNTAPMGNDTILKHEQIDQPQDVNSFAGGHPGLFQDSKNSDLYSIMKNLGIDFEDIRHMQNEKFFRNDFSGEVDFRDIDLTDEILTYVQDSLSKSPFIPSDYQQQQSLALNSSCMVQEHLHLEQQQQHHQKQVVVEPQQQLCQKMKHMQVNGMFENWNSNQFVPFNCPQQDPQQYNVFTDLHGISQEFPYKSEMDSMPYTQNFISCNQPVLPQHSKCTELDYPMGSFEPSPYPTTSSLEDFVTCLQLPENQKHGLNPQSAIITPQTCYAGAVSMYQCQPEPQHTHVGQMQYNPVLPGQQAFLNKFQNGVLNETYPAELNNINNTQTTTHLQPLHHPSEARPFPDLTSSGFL
HSF1 inh: HSF1 inhibitors in luciferase reporter cells, primary screen, cell-based, NIH3T3, luminescence | 300,000 compounds, 0.77% hits | activity change, negative = inhibition, % at 7.5 µM (by protocol) | NIH3T3-HGL HSE-luciferase, MG132-induced, luminescence 8 h; active compounds read low;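 active = more than half of replicate wells show activity change below -50%, luminescence cut by over half; inconclusive = some wells, but at most half, below -50%; inactive = no replicate well below -50%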;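 note: luciferase reports HSF-1 transcriptional activity via heat shock element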
FXN GAA850 act: FXN promoter activators, primary screen, cell-based, luciferase luminescence, HEK293 lucGAA850; HEK293 lucGAA850 FXN promoter luciferase reporter, 24 h; percent of 10 µM SAHA response; activation, % at 6 µM; 360,000 compounds, 0.56% hits; AID 540364, 2011;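 active = activation above the average of all compounds screened plus 3 SD, cutoff fixed separately per campaign, cut at about 7.5% in these data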
HSF1 activator: HSF-1 activators, primary screen, NIH3T3-HGL cells, MG132 stress, luminescence, single point | NIH3T3-HGL HSF-1 luciferase reporter, 8 h; 100% = twice DMSO control signal | activation, % at 9 µM | 300,000 compounds, 1.7% hits | AID 504408, 2011;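 active = mean replicate activation of at least 50% with a set share of replicates each reaching 50%; inconclusive = only one of those two conditions met; inactive = mean below 50% and too few replicates reaching it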
AHR act cf: AHR activators, confirmation, cell-based, luminescence, luciferase reporter, human. shares compounds with AHR activator. human cells, AHR-responsive luciferase reporter. activation, % at 9 µM. 2,300 compounds, 87% hits. AID 2845, 2010; in the data active = activation above about 49%;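 note: HepG2 hepatoma cells carrying a DRE-driven firefly luciferase reporter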
PXR act counter: human PXR activators, counter-screen for AHR activator project, cell-based, luciferase luminescence; activation, % at 11.6 µM; 2,300 compounds, 88% hits; AID 434939, 2010; cell-based PXR reporter; shares compounds with AHR activator; in the data active = activation above about 11%;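 note: human hepatoma DPX-2 cells expressing full-length human PXR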
Of the large screens only hits and unclear results are named; the others gave an inactive call (follow-up assays come after a bar, where shown).

CCC(C)(C)n1nnnc1CN(Cc1ccco1)Cc1cc2cc3c(cc2[nH]c1=O)OCO3	AHR activator 107 | AHR act cf 86 | PXR act counter 147
O=C(Cn1cc(C(F)(F)F)cc(Cl)c1=O)Nc1cccc(S(=O)(=O)N2CCCCC2)c1	none (no result: HSF1 inh, HSF1 activator)
Cc1ccc2nc(NCc3ccccc3)[nH]c2c1	AHR activator 84, HSF1 activator 233 | AHR act cf 55 | PXR act counter 208
COc1cccc(-n2cc(CNC(=O)C3CCC(=O)N(C4CC4)C3)cn2)c1 (stereo unspecified)	none
COc1ccc(C(=O)OCC(=O)Nc2ccc(OC)c(S(=O)(=O)N3CCCCC3)c2)cc1[N+](=O)[O-]	none (no result: AHR activator, HSF1 inh, HSF1 activator)
Cc1sc2ncnc(NCCCn3ccnc3)c2c1C	AHR activator 127 | AHR act cf 102 | PXR act counter 22
O=c1c2ccccc2nc2oc3ccccc3n12	AHR activator 95 | AHR act cf 93 | PXR act counter 17
Cc1nc(SCc2nc3c(F)cccc3[nH]2)c2oc3ccccc3c2n1	AHR activator 80 (no result: HSF1 inh, HSF1 activator) | AHR act cf 80 | PXR act counter 40
O=c1c[n+]([O-])c2ccccc2n1OCc1c(F)cccc1F	AHR activator 80 | AHR act cf 92 | PXR act counter 43
COc1ccc(COC(=O)NNC(=O)c2ccccc2Cl)cc1	none
Cc1ccc2c(C(=O)CNc3nncs3)c(C)[nH]c2c1	AHR activator 106 | AHR act cf inactive | PXR act counter 17
CCn1c2ccccc2c2cc(NC(=O)N3CCOCC3)ccc21	AHR activator 118, HSF1 activator inconclusive | AHR act cf 99 | PXR act counter 109
CCCCCCCN=CC1=C(O)CC(c2ccccc2)CC1=O (stereo unspecified)	none
CC(=O)C1=C(C)Nc2ncnn2C1c1ccccc1F (stereo unspecified)	none
Cn1c(SCC(=O)N/N=C/C=C/c2ccccc2[N+](=O)[O-])nc2ccccc21	AHR activator 117 | AHR act cf 56 | PXR act counter 75
Cc1nnc(NC(=O)CCS(=O)(=O)c2ccccc2)s1	none
Cc1ccccc1/C=C/C(=O)c1ccc([N+](=O)[O-])o1	none (no result: NR0B1 inh, FXN GAA850 act)
CN(C)c1cc(O)c(C(=S)Nc2ccccc2)c(N(C)C)c1	AHR activator 125 | AHR act cf 102 | PXR act counter 115
Cn1c(=O)c2c(nc(N/N=C3\CCCc4ccccc43)n2Cc2ccc(F)cc2)n(C)c1=O	AHR activator 95 | AHR act cf 89 | PXR act counter 40
O=C(Nc1ccc(Br)cc1)C1CCN(c2cnccn2)CC1	none
CNC(=O)c1[nH]cnc1C(=O)Nc1ccc(OC)cc1	AHR activator 126 | AHR act cf 124 | PXR act counter 27
O=C(Nc1ccccc1)C(=O)c1c[nH]c2ccccc12	AHR activator 102, HSF1 activator 68 | AHR act cf 129 | PXR act counter 28
Cc1cccc(NC(=S)NNC(=O)c2ccccc2OC(F)F)c1	AHR activator 116 | AHR act cf 121 | PXR act counter 34
CCc1ccc2[nH]c3nc(N/N=C/c4ccc(O)cc4O)nnc3c2c1	AHR activator 83 | AHR act cf 90
O=C1NCCC/C1=N\Nc1ccc(Br)cc1	AHR activator 119 | AHR act cf 124 | PXR act counter 21
Cc1oc2c(cc(NS(=O)(=O)c3cccs3)c3ccccc32)c1C(=O)OC(C)C	AHR activator 92 | AHR act cf 92 | PXR act counter 162
CCOC(=O)Cc1csc(NC(=O)CSc2nc(=O)[nH]c3c2CCC3)n1	none
CCNc1ccc(S(=O)(=O)N(C)C)cc1NCC(=O)Nc1ccccc1F	none
Nc1nc(NCCOCCO)nc(NCC2CCCO2)c1[N+](=O)[O-] (stereo unspecified)	none
c1ccc(SCc2nc3ccccc3[nH]2)cc1	none
Cc1ccc(S(=O)(=O)N2CCC(C(=O)NNC(=O)C3CC3)CC2)cc1Cl	none
Cc1ccc(SCC(=O)Nc2ccc(F)cc2[N+](=O)[O-])cc1C	none
CCOC(=O)c1oc2ccccc2c1NC(=O)c1cccc(OC)c1	none
Oc1ccccc1-c1cc(-c2ccccc2)n[nH]1	NR0B1 inh 5.9, AHR activator 98 (no result: HSF1 inh, HSF1 activator) | AHR act cf 88 | PXR act counter 13
O=C(Nc1cccc(Cl)c1)c1cccnn1	AHR activator 109 | AHR act cf 82
COCc1cc(C)nc(SCC[N+](C)(C)CC(=O)Nc2cccc(C(F)(F)F)c2)c1C#N	none
CCc1nnc(NC(=O)C2Cc3ccccc3CN2S(=O)(=O)CC)s1 (stereo unspecified)	none
CC(CC(=O)N1CCN(C(=O)c2ccccc2)CC1)c1ccccc1 (stereo unspecified)	none
Cc1c(C(=O)NCc2ccccc2CN2CCCC2)oc2ccc(F)cc12	AHR activator 124 (no result: HSF1 inh, HSF1 activator) | AHR act cf 112 | PXR act counter 76
CCN1C(=O)[C@H]2[C@@H](c3ccc(C)cc3)N3C(=O)N(c4cccc(F)c4)C(=O)[C@@]3(Cc3ccc(Cl)cc3)[C@H]2C1=O	none
Cn1c(=O)[nH]c2nnc(-c3ccc(Cl)c(Cl)c3)nc2c1=O	AHR activator 112 | AHR act cf inactive | PXR act counter 15
CCOc1ccc(/C=C/C(=O)c2c(O)cc(C)oc2=O)cc1	AHR activator 83 | AHR act cf inactive | PXR act counter 16
O=C(CSc1ccc2ccccc2n1)N/N=C/c1ccccc1O	none (no result: AHR activator)
CCc1nnc(NC(=O)[C@@H](NS(=O)(=O)c2ccc3c(c2)OCCO3)C(C)C)s1	none (no result: AHR activator, HSF1 inh, HSF1 activator)
N#C/C(=C/c1ccccc1)c1nn(CCO)c(N)c1C#N	AHR activator 120 | AHR act cf 91
C=CCNC(=O)c1ccccc1NC(=O)c1cccc2ccccc12	AHR activator 94 | AHR act cf 89 | PXR act counter 84
COc1ccc(C(=O)N2[C@@H](C(C)C)COc3cc(Br)ccc3S2(=O)=O)cc1	none (no result: AHR activator, HSF1 inh, HSF1 activator)
CC(CC(=O)NCCc1ccc(S(N)(=O)=O)cc1)c1ccccc1 (stereo unspecified)	none
CC(C)c1ccc(NC(=O)c2sccc2-n2cccc2)cc1	AHR activator 84 | AHR act cf 113 | PXR act counter 46
Cc1ccc(NC(=O)Nc2ccc(F)c(Cl)c2)cc1	none
CCCN(CC(=O)Nc1cc(Cl)cc(Cl)c1)CC(=O)Nc1ccc(F)c(F)c1F	none
CC(=O)Nc1ccc(NS(=O)(=O)c2cccc3nonc23)cc1	none
COc1cc2c(cc1OC)CN(C(=O)C1CCCN1S(=O)(=O)c1ccc(C)cc1)CC2 (stereo unspecified)	none
